Records with an inconclusive call do not appear. Active and inactive are the calls of the source. The call rests on the fitted dose curve; in most records, active means well fitted inhibition curve with a large enough effect; inconclusive means small, poorly fitted or top-dose-only effect; inactive means flat fitted curve, though single readings scatter.
On the % scale 0 is the no-effect control and ±100 the full control effect.

Voltage-gated inwardly rectifying potassium channel KCNH2 (Homo sapiens), sequence (Q12809 whole entry, looked up): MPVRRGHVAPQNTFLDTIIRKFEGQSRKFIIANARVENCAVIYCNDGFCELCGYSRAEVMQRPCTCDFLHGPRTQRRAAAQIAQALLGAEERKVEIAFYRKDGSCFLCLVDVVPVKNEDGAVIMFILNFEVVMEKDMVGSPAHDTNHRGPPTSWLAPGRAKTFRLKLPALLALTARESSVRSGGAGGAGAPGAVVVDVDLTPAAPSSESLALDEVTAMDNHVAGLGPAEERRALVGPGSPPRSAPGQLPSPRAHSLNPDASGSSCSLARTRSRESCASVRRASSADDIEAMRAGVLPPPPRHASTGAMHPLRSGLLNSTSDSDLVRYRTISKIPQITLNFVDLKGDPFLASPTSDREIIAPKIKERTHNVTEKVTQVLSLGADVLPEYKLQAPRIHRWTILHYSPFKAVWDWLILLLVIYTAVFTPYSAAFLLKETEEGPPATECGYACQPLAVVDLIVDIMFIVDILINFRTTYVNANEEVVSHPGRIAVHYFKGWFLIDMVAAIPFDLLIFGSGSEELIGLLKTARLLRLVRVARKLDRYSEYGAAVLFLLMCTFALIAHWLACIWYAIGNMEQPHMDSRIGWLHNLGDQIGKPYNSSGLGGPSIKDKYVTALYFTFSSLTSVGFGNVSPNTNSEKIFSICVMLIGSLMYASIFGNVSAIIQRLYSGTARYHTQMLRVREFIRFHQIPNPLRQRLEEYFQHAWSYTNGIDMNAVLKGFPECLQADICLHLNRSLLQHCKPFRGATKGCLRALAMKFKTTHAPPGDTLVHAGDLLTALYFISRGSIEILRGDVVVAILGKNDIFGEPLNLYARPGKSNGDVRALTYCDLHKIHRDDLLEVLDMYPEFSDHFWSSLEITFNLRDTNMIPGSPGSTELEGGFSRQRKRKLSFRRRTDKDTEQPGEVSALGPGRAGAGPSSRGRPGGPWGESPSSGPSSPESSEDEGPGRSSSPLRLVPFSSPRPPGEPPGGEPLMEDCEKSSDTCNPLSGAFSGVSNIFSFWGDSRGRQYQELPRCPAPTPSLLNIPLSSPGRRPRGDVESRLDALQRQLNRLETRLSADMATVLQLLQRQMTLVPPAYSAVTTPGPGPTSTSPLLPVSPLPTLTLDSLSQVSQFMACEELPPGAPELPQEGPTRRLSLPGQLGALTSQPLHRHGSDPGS

The experiment concerns the target Voltage-gated inwardly rectifying potassium channel KCNH2 (Homo sapiens) (UniProt Q12809). The experiment is described as follows: qHTS Assay for Small Molecule Inhibitors of the Human hERG Channel Activity (AID 588834).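 Further: top concentration of the series differs between compounds; lower thallium flux fluorescence means stronger hERG block; nearly all actives have a fitted effect of over 50% in size.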 Particulars: U2OS BacMam hERG, FluxOR thallium flux fluorescence; series mostly up to 46.1 µM; activity change, negative = inhibition: at the top concentration. In outline: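 Concentration-response qHTS measuring drop in thallium-sensitive dye signal. U2OS cells carrying BacMam hERG; compound exposure ~10 min, then stimulation buffer and 2 min read at 1 sec intervals.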
For orientation: qHTS replaces the single test concentration by a dilution series.
Consider `Cc1ccc2c(c1)c1c3n2CCNC3CCC1` (stereo unspecified), for which the “activity change, negative = inhibition” value was -19.8% (inactive). The figure for `CCOc1ccccc1O[C@H](c1ccccc1)[C@H]1CNCCO1` is -27.6% (inactive); for `CN[C@@H]1[C@@H](O)[C@@H](O[C@@H]2[C@H](O)[C@H](O[C@H]3OC(CN)=CC[C@H]3N)[C@@H](N)C[C@H]2N)OCC1(C)O` (stereo partly specified) it is 27.2% (inactive); for `C[N+](C)(C)CC(O)CC(=O)[O-]` (stereo unspecified) it is -9.38% (inactive). The figure for `CN1C(=O)CC(c2ccccc2)C1=O` (stereo unspecified) is 10.2% (inactive). As to `C/C=C/C(=O)N(CC)c1ccccc1C`, the “activity change, negative = inhibition” value was 4.46% [at 20.6 µM] (inactive).

Source of the values: PubChem BioAssay (NCATS).
